# Assay outcomes deposited in PubChem BioAssay by National Center for Advancing Translational Sciences (NCATS).
# HCMV antiviral: qHTS Assay for inhibitors of the human cytomegalovirus (HCMV); HFF cells, HCMV-luciferase reporter, 72 h; stronger effect = lower value; activity change, negative = inhibition, % at 57.5 µM; 410,000 tested, 4.5% active; AID 1259415, 2018; in the data active means activity change below about -60%; inconclusive means no clear call, values can overlap the other calls; inactive means above about -39%; further: on the % scale 0 is the no-effect control and ±100 the full control effect
#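 Steps: HFFs plated, 16 h 37C; compounds added; HCMV-luciferase added to MOI 1 PFU/cell; 72 h 37C; OneGlo reagent, 5 min room temperature; luminescence read, normalized to controls.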
# HCV inhibitor: qHTS Assay for Inhibitors of Hepatitis C Virus (HCV); Huh7.5.1 HCVcc-Cre infection, luciferase reporter, 44 h; Potency, µM (series often up to 41.8 µM), for inactives: top-dose activity change, negative = inhibition, actives largely listed as inhibitors; 340,000 tested, 3.4% active; AID 651820, 2012; active means well fitted inhibition curve with a large enough effect; inconclusive means small, poorly fitted or top-dose-only effect, or another doubt; inactive means no such curve, though single readings can be large or run the other way; further: potency means the concentration at half of the fitted maximal effect; on the % scale 0 is the no-effect control and ±100 the full control effect
#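 HCVcc-Cre virus at an moi near 0.5 was added right after compound to cells cultured 4 h from seeding (1,000 cells/well). Luciferase activity was determined 44 h later, 15 min after substrate addition at RT.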
# LASV entry inh: qHTS for Inhibitors of binding or entry into cells for Lassa Virus. Lassa virus pseudotype entry inhibition, cell reporter. Potency, µM (highest dose often 37.9 µM), for inactives: at the top dose activity change, negative = inhibition, hits mostly inhibitors. AID 540256, 2011. 300,000 tested, 1.2% active; calls by dose curve; tested in HEK293 cells; further: potency means the concentration at half of the fitted maximal effect; on the % scale 0 is the no-effect control and ±100 the full control effect; nearly all actives have a fitted effect of over 50% in size
# FMDV inh: High Throughput Screening for Foot and Mouth Disease Virus Antivirals. 410,000 tested, 1.2% active. Potency, µM (top dose mostly 57.9 µM), for inactives: at the highest dose activity change, negative = inhibition, actives largely listed as inhibitors. FMDV antiviral cell-based qHTS; calls by dose curve; tested in HEK293T cells; further: read-out not given here; potency means the concentration at half of the fitted maximal effect; on the % scale 0 is the no-effect control and ±100 the full control effect; nearly all actives have a fitted effect of over 45% in size
# SARS PLpro yeast: qHTS of Yeast-based Assay for SARS-CoV PLP; Potency, µM (series often up to 32.9 µM), for the others: at the top dose activity, positive = growth rescue, usual class: activators; 330,000 tested, 0.19% active; S. cerevisiae expressing SARS-CoV PLpro, growth rescue; calls by dose curve; further: potency means the concentration at half of the fitted maximal effect; 0% is about no effect; nearly all actives have a fitted effect of over 55% in size
# MARV entry inh: qHTS for inhibitors of binding or entry into cells for Marburg Virus. AID 540276, 2011. Marburg virus pseudotyped entry inhibition, cell reporter. 300,000 tested, 1.8% active. Potency, µM (top dose mostly 37.8 µM), for inactives: at the top dose activity change, negative = inhibition, hits mostly inhibitors; calls by dose curve; tested in HEK293 cells; further: potency means the concentration at half of the fitted maximal effect; on the % scale 0 is the no-effect control and ±100 the full control effect
# Active calls of the source: *; ? = inconclusive; · = no result shown; [ ] = remark or other dose. The list is not random: actives were taken first. Their share in the collection is about 8%.
SMILES,HCMV antiviral,HCV inhibitor,LASV entry inh,FMDV inh,SARS PLpro yeast,MARV entry inh
Cc1ccc(-c2nc(=S)c3c(n2Cc2ccco2)CC(C)(C)OC3)cc1,·,-1%,-18%,?,0%,13µM*
COc1ccc(-c2oc3ncnc(N)c3c2-c2ccc(NC(=O)Nc3cc(C(F)(F)F)ccc3F)cc2)cc1,·,·,11µM*,·,·,·
O=C(C[C@@H]1C/C=C/CC[C@H](Cc2ccc(F)cc2)C(=O)OCCNC1=O)N[C@H](CO)Cc1ccccc1,-17,10µM*,·,-27%,2%,·
Cc1nc(NC(=O)c2ccco2)sc1-c1csc(Nc2ccc(Cl)cc2)n1,?,2.5µM*,·,0%,-6%,·
O=S(=O)(c1ccc(N2CCOCC2)cc1)N1CCOCC1,15,9%,-10%,4%,·,14%[46.1 µM]
COc1ccc(C(=O)[C@@H]2CCCCC2=O)cc1,·,·,·,·,·,24%
O=C(Cn1c(=O)n(Cc2ccco2)c(=O)c2ccccc21)Nc1ccc(Cl)cc1Cl,-1,·,?,-4%,·,1%[46.1 µM]
CC(=O)OC(C)(C)/C=C/C(=O)[C@](C)(O)[C@H]1[C@H](O)C[C@@]2(C)[C@@H]3CC=C4[C@H](C[C@H](O)C(=O)C4(C)C)[C@]3(C)C(=O)C[C@]12C,·,-16%,0.29µM*,18µM*,?,?
c1ccc(Nc2nc(NCC3CCCO3)c3ccccc3n2)cc1 (stereo not drawn),?,7.1µM*,?,28µM*,-3%,?
C/C(CCC12CC3CC(CC(C3)C1)C2)=N\NC(N)=S,-37,11µM*,?,0%,?,-25%
CCOc1ccc(Cc2nnc(SCC(=O)Nc3ccccc3)n(N)c2=O)cc1,-18,?,?,4%,1%,-2%[46.1 µM]
COC(=O)N[C@@H](c1ccc2ccccc2c1)C(C(C)=O)C(=O)OC (stereo partly drawn),·,·,·,·,·,-16%[14.2 µM]
CCOC(=O)C1=C(c2ccccc2)NC(SCC(=O)Nc2ccccc2C)=C(C#N)[C@@H]1c1ccco1,·,·,·,·,·,23µM*
CCCCN(CC)CCCNC(=O)C1CCN(c2nc3ccc(CC)cc3s2)CC1,-98*,·,?,-3%,·,?
CSCc1cc(N(C)c2ccccc2)nc(-c2ccccn2)n1,-85*,2.8µM*,·,0%,-5%,·
CCCCN(C)Cc1c(C(=O)N2CCc3ccccc3C2)nc2ccc(Cl)cn12,-14,-1%,-7%[46.1 µM],-28%,0%,?
Cc1nc2ccccc2n1C(c1cccnc1)c1nc2ccccc2[nH]1 (stereo not drawn),-79*,·,·,34%,·,·
O=C(CCN1CCN(CCO)CC1)N1c2ccccc2Sc2ccc(C(F)(F)F)cc21,35,13µM*,·,-5%,4%,-6%
COc1cc(-c2nnc(SCC(=O)N3CCCc4ccccc43)o2)cc(OC)c1OC,-8,·,?,-22%,·,-15%[46.1 µM]
Cc1cc2c(cc1S(=O)(=O)N(CCN(C)C)Cc1ccccc1)OCC(=O)N2,0,·,0%[46.1 µM],5%,·,·
Cn1c(NC(=O)c2ccccc2C(F)(F)F)cc(=O)n(C)c1=O,-66*,10%,·,-18%,13%,·
COC(=O)c1cc(NC(=O)CC2SC(=Nc3ccccc3)N(CCc3c[nH]c4ccccc34)C2=O)cc(C(=O)OC)c1 (stereo not drawn),26,4.5µM*,?,-16%,-1%,?
COC(=O)c1c(C)oc2ccc(N(C(=O)c3ccncc3)S(=O)(=O)c3ccc(C)cc3C)cc12,-92*,1.6µM*,?,?,-4%,5.6µM*
Cc1cc(C)n(-c2nc3sc4c(c3c(=O)[nH]2)CCCC4)n1,·,·,·,·,-5%,0%
CCc1ccc(NC(=O)CSC2=C(C#N)[C@H](c3ccco3)C3=C(CCCC3=O)N2)cc1,·,·,·,·,·,-29%
SMILES,HCMV antiviral,HCV inhibitor,LASV entry inh,FMDV inh,SARS PLpro yeast,MARV entry inh
CCCC[C@@H](CN[C@H](C)CNC)NCC1CCC(C(C)(C)C)CC1 (stereo partly drawn),-87*,?,·,-15%,5%,·
CC(C)Cc1ccc(CN2CCCC(NC(=O)c3ccnn3C)C2)cc1 (stereo not drawn),-80*,11µM*,?,?,7%,10µM*
CCOc1ccc(Nc2c3ccccc3nc3ccccc23)cc1,-81*,4µM*,·,?,-5%,·
CCc1nc(NCC2CCCO2)c2oc3ccccc3c2n1 (stereo not drawn),-84*,?,6%,0%,3%,2%
C[C@@H]1CC[C@H]2C(=O)O[C@@H](COc3ccc(C(C)(C)C)cc3)CN2[C@H]1c1ccc(Br)cc1,·,·,-26%[14.3 µM],·,·,?
C[C@@H]1COc2cccc(NCCO)c2S(=O)(=O)N1,5,·,5%[46.1 µM],·,·,·
COC(=O)C1=C(c2ccc(F)cc2F)C[C@@H]2CC[C@H]1N2C(=O)N1CCC(O)CC1,-62*,20%,·,-9%,3%,·
COC(=O)NCC(c1ccco1)N1CCN(c2ccc(F)cc2)CC1 (stereo not drawn),-14,28%,-28%,3%,-7%,1%
Nc1nc(NCC2CCCO2)nc(Nc2ccc(Cl)cc2)c1[N+](=O)[O-] (stereo not drawn),-69*,-10%,-7%,-25%,1%,-19%[14.2 µM]
Cc1ccc(NCCN(C)C)c2c(=O)c3cc(O)ccc3sc12,-99*,10µM*,4µM*,-23%,·,?
CC(=O)N(O)c1ccc(C=Cc2ccccc2)cc1,-99*,·,·,44%,·,·
COc1ccc(S(=O)(=O)N2CCOCC2)cc1Br,-20,11%,2%[46.1 µM],-13%,0%,20%[46.1 µM]
Cc1ccc(Cl)cc1Nc1nc(-c2sc(NC(=O)c3ccco3)nc2C)cs1,?,8.9µM*,·,1%,-11%,·
CCc1cccc(C)c1NC(=S)NCc1ccc2c(c1)cc(C)n2C,-91*,?,?,-13%,-10%,?
CN1CCN(CCC(=O)N2c3ccccc3Sc3ccc(Cl)cc32)CC1,-34,?,-23%,-16%,-3%,?
O=[N+]([O-])c1ccc(CNc2ccc(Cl)cc2)s1,48,10%,3.5µM*,?,-19%,?
COC(=O)C1=C(c2ccc(-c3ccccc3)c(F)c2)C[C@@H]2CC[C@H]1N2C(=O)NCCNC(C)=O,-19,-9%,·,-26%,1%,·
COc1ccc(NC(=O)c2cccc(Cn3cc(Br)c([N+](=O)[O-])n3)c2)c(C)c1,-18,10µM*,·,-13%,-1%,·
CCN(CCCNC(=O)c1cc2c(=O)[nH]c3ccccc3c2s1)c1ccccc1,-81*,·,-3%[46.1 µM],-4%,·,-3%[46.1 µM]
COc1ccc(-c2cnc(N)nc2-c2ccc(OC)cc2)cc1,-4,?,·,?,-1%,·
